Paper PMC12040169 (PLOS Biology, 2025)

Tested on: T1, CTL2-GFP (C. trachomatis L2/434/Bu, GFP-expressing)
T1 construct: L2/434/Bu, GFP-expressing
Set-up: species or system HeLa; Intracellular C. trachomatis growth in HeLa cells, bulk GFP fluorescence relative to DMSO
Conditions: bulk GFP, single well; 28.5 h, 10 µM; inhibitor
Experimental: MICs were calculated as described above.

Row | Structure (SMILES) | % of control remaining [%]
1 | CCOC(=O)CC(C)(O)P(=O)(OC)OC (stereo not drawn) [CBK261287] | 100
2 | S=P(Oc1ccccc1)(Oc1ccccc1)Oc1ccccc1 [CBK260987] | 100
3 | O=C(c1cccc(S(=O)(=O)F)c1)N1CCCCC1 [CBK074224] | 100.074
